Results reported in the supplement of paper PMC3334620.
In all, about 33,000 sequences were measured (“E-score (-0.5 to 0.5)”: median about -8e-05, highest 2% from about 0.23 on). The sample as a whole holds a higher share of the highest values than the screen did.

target: T1, Nrg2 (UniProt P38082); assay: PBM E-score (8-mer binding enrichment) (E-score (-0.5 to 0.5)); higher = stronger / more preferred TF binding; conditions: protein concentration: 100 nM; construct: GST-full length
T1 sequence: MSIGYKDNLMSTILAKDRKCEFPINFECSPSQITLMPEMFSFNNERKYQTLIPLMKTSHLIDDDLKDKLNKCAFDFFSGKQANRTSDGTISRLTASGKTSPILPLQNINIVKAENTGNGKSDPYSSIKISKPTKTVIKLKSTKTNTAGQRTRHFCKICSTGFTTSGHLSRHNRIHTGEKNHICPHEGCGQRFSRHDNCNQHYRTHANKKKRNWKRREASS
Procedure: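 Universal 'all 10-mer' protein binding microarrays (Agilent AMADID 015681) probed with GST-tagged S. cerevisiae TFs (full-length or DBD) made by in vitro transcription/translation (PURExpress), about 100-200 nM. Bound TF was detected with fluorescent anti-GST. Each ungapped 8-mer (which stands for itself and its reverse complement) is scored by the PBM enrichment score (E-score), a modified Wilcoxon-Mann-Whitney statistic from -0.5 to +0.5, computed with the Universal PBM Analysis Suite. Scale: above 0.35 generally sequence-specific binding.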

Row | Sequence | PBM E-score
1 | AAATGATA | 0.225
2 | AATTCAGT | -0.0207
3 | CGGGACCC | -0.0126
4 | ATAAATCA | 0.0708
5 | ATGCATCG | 0.0353
6 | AGGAGCAC | 0.0739
7 | GGAGAGGA | -0.215
8 | AGCCGACT | -0.111
9 | ACCGAACC | -0.254
10 | AGCCCTGA | 0.0189
11 | GACAATAA | 0.218
12 | CAAAACCA | 0.249
13 | TAACTCGA | 0.294
14 | ACCTTCTA | -0.0686
15 | CGGACCTC | -0.0835
16 | AGACCCTC | 0.0175
17 | ATTCGTTG | 0.239
18 | CGGACCTA | 0.0604
19 | GTCGCGAA | 0.125
20 | CGAGATTA | 0.252
21 | CGCCAAAA | 0.119
22 | CGACCCTA | 0.109
23 | CCACCGAA | 0.0334
24 | AATTAGTC | 0.107
25 | AAATCCAT | 0.266

Row | Sequence | PBM E-score
26 | GATCCAAA | 0.284
27 | CAGTGAAA | 0.0943
28 | ACCCTGCG | 0.254
29 | GCTTGCTA | -0.0547
30 | ACTTGGCC | -0.0839
31 | CAAGAGAA | 0.232
32 | GCCTGAAA | 0.115
33 | CGAGCTTA | -0.0737
34 | AGACAGCT | 0.12
35 | CCTTTAGA | -0.136
36 | AGCATATC | 0.0744
37 | GGTGAATA | 0.104
38 | GGACAAGA | 0.159
39 | ACAAGATA | 0.103
40 | CAATCGAC | -0.102
41 | CGAGCTCA | 0.108
42 | AAATAATA | 0.203
43 | GAAGGGTC | 0.0665
44 | ATAATTAC | 0.176
45 | AGAGCCCC | -0.139
46 | GCCTGAGA | -0.0991
47 | ATTAGTCG | 0.143
48 | CGCGGGGA | 0.165
49 | ATCAACCC | 0.297
50 | CAAAGCGG | -0.0751

Row | Sequence | PBM E-score
51 | CCCGGAGA | -0.138
52 | CCAGGGTC | 0.392
53 | AATCGTTC | 0.0566
54 | AGCCTGAT | -0.168
55 | GAATAATC | 0.185
56 | AAGACCCG | 0.0509
57 | ACGGAACA | 0.0339
58 | CAGGGGTC | 0.302
59 | AGCAGTGA | 0.234
60 | AAGTTGGA | 0.134
61 | CTTGAAGC | -0.0505
62 | AGTAGTTC | 0.207
63 | AGGACCTA | 0.114
64 | ACCCCTTA | 0.178
65 | AGCCCCAT | -0.0124
66 | AACTCGGC | 0.245
67 | CTTCGATC | -0.00647
68 | CGGGGCCC | 0.221
69 | AATGCGCA | 0.296
70 | ATGCGCGC | 0.23
71 | TATAAGAA | 0.12
72 | CTATTATA | 0.0933
73 | AGGGCCCT | 0.432
74 | CACCGCAG | 0.0838
75 | AATTCGCT | 0.318

Row | Sequence | PBM E-score
76 | ACCTCACT | -0.0963
77 | ACGAACGA | 0.0396
78 | CCTGACCA | 0.142
79 | ATGGCGCC | 0.0356
80 | CATTAGAA | 0.0605
81 | GAAGGGAC | 0.159
82 | CGGTGATA | -0.0567
83 | GGGAACCA | -0.231
84 | GTGGGCTA | -0.14
85 | AATTGTGA | 0.116
86 | CGACAGCC | 0.026
87 | ATACCCTG | 0.295
88 | ATACTATC | 0.013
89 | CCCCTAGA | 0.117
90 | ACCCTAGA | 0.284
91 | CGGAGCAA | 0.0265
92 | ATTCGAAC | 0.155
93 | CGGCTATA | -0.0676
94 | AAGTCCGA | -0.0535
95 | GGCTTCCA | -0.186
96 | AAGGGCCT | 0.0464
97 | ATGATGGG | 0.0257
98 | AACGTAGG | -0.148
99 | GCAGCTGA | 0.0488
100 | CACCTGGG | -0.0933

Row | Sequence | PBM E-score
101 | GGATAAAC | 0.133
102 | AGCGAAAC | 0.102
103 | AGGGTCAG | -0.102
104 | ATTAATGA | 0.235
105 | ACGGACCG | -0.252
106 | AAACTATT | -0.0651
107 | AAATTCGA | -0.0488
108 | GCACCCTA | 0.105
109 | AAATTGCT | -0.0593
110 | CCCCTGTC | -0.151
111 | AGCCCATC | -0.0428
112 | CGCGCGCA | 0.296
113 | CTTGATTC | 0.0772
114 | ACCCTTCT | -0.104
115 | ACCAAGTG | -0.0903
116 | ACCCTTGG | 0.198
117 | AGTGCTAG | -0.0309
118 | TAAGGACA | -0.0222
119 | CGCATGCC | 0.145
120 | AGGGACCT | 0.382
121 | CAGGGATC | 0.238
122 | AATTAATA | 0.303
123 | AAACAATT | 0.137
124 | CCTTGCAG | -0.0165
125 | CTTCTTGA | -0.0331

Row | Sequence | PBM E-score
126 | AGGGACTA | 0.242
127 | AAATATAT | 0.257
128 | GGGTCTCA | 0.0513
129 | ATCATTTA | 0.0968
130 | TACCCCCA | -0.159
131 | ACGGTCCA | -0.162
132 | TGAACGCA | 0.0815
133 | CAGACGAC | -0.0246
134 | AGGCTGAA | -0.0879
135 | CCCACAAA | 0.247
136 | AGATTTGG | -0.144
137 | CCCTTACG | -0.128
138 | AGTCGACA | 0.194
139 | CAGAGACC | -0.212
140 | ACAAGAGC | 0.0831
141 | CGCCCTGA | 0.167
142 | AATTGAGT | 0.245
143 | ACCCCTAA | 0.172
144 | CCAATACC | 0.0351
145 | CACAGCGC | 0.156
146 | ACAGCGGG | -0.0296
147 | CTTCGGAC | 0.0444
148 | AATAAAGG | -0.0433
149 | ATACCGAC | -0.243
150 | AGGGACGC | 0.196

Row | Sequence | PBM E-score
151 | AATGGCAT | 0.26
152 | CGGCTTGC | 0.237
153 | ACAACCAG | 0.101
154 | CAAAATCG | 0.109
155 | GACATACA | 0.246
156 | CACCCTGG | 0.0652
157 | CACAAGAG | 0.14
158 | ATCGTGCC | -0.145
159 | AATTTCGA | 0.0453
160 | ACCTACGG | -0.376
161 | TTAATTAA | 0.198
162 | ATGCGACA | 0.0603
163 | ATAATTAA | 0.264
164 | AATATTAC | 0.14
165 | GCCCCCAA | -0.331
166 | GAGGGACC | 0.0355
167 | CGCACGAG | -0.0371
168 | CAGGTAGC | -0.212
169 | ACAGGGGC | 0.0717
170 | GACTGAGA | -0.102
171 | GATCTCGC | 0.144
172 | AACCCCTG | 0.055
173 | TATACAAA | 0.148
